# Measurements from the supplement of paper PMC10720658.
# ± gives the standard deviation of the averaged measurements.
# Tested on: AEK1 (Tb927.3.2440)
# Assay: percent reduction in TR-FRET probe signal relative to DMSO control; higher = stronger displacement of ATP-site probe (binding)
# Details: 1 µM; incubation time 1 h
row,Compound,percent reduction in TR-FRET probe signal [%]
1,COc1cc2c(Oc3ccc4[nH]c(C)cc4c3F)ncnc2cc1OCCCN1CCCC1 [Cediranib (AZD2171)],63.4 ± 7.6
2,NC(=O)c1ccc(-c2nc(-c3ccc4c(c3)OCCO4)c(-c3ccccn3)[nH]2)cc1,-1.5 ± 7.3
3,CNC(=O)c1cc(Oc2ccc(NC(=O)Nc3ccc(Cl)c(C(F)(F)F)c3)c(F)c2)ccn1 [Regorafenib (BAY 73-4506)],11.5 ± 5.7
4,O=C(c1cccc(Cl)c1F)N1CCN(Cc2cccc(Nc3nccs3)n2)CC1,6.09 ± 13
5,CC(O)C(=O)O.CC(O)C(=O)O.CN1CCN(c2ccc3nc(-c4c(N)c5c(F)cccc5[nH]c4=O)[nH]c3c2)CC1 [Dovitinib (TKI-258) Dilactic Acid],10.5 ± 12
6,CNCc1ccc(-c2cc(-c3nc(-c4ccc(S(=O)(=O)C(C)C)cc4)cnc3N)on2)cc1,0.147 ± 8.7
7,O=C(/C=C/c1ccc2ccccc2n1)c1ccncc1,-6.28 ± 6
8,CCOc1cc(N2CCC(O)CC2)ccc1Nc1ncc2c(n1)N(C)c1ccccc1C(=O)N2C,-8.09 ± 7.7
9,COc1ncc(-c2cc(-c3ncc(CN4C[C@@H](C)O[C@@H](C)C4)o3)c3cn[nH]c3c2)cc1NS(C)(=O)=O,-2.16 ± 6.2
10,Nc1cccc(S(=O)(=O)N2CCCN(S(=O)(=O)c3ccc4c(c3)OCCO4)CC2)c1,-6.38 ± 4.5
11,"COc1cc(F)c(F)c(Nc2ccc(I)cc2F)c1NS(=O)(=O)C1(C[C@H](O)CO)CC1 [Refametinib (RDEA119, Bay 86-9766)]",-1.27 ± 14
